The record followed here is PubChem BioAssay (Tox21).

Several values for one entry are separate records, joined by “and”; a condition that tells them apart may be missing. Equal values may be shown once. Results filed as inconclusive are left out. Where a structure was tested more than once in an assay, its records may differ in their call. Activity calls are given as the source filed them. Unless noted, the call rests on the fitted dose curve; in most records, active means well fitted curve in the direction sought with a large enough effect in the repeat runs; inconclusive means weak or mixed curves; inactive means no such curve, though single readings can be large; an effect the other way counts as inactive or inconclusive.

The nature of test [1]: qHTS assay to identify small molecule antagonists of the estrogen related receptor (ERR) signaling pathway from Tox21 library - cell viability counter screen (AID 1224834). Further: nearly all actives have a fitted effect of over 30% in size. The essentials: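 Viability readout (CellTiter-Fluor fluorescence, 30 min at 37 C) multiplexed with the ERR assay; cells treated 17.5 h at 37 C with compounds delivered in DMSO.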
For orientation: qHTS replaces the single test concentration by a dilution series.

The target in test [2] is Luciferin 4-monooxygenase (Photinus pyralis) (UniProt P08659). In words: qHTS assay to identify small molecule inhibitors of firefly luciferase (AID 1224835). Further: nearly all actives have a fitted effect of over 25% in size. The essentials: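 Biochemical qHTS: compounds run as interplate titrations against purified firefly enzyme, with D-luciferin and ATP each at its KM concentration. Light output recorded by CCD imaging.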
Test [3] in a line: qHTS assay to identify small molecule agonists of the constitutive androstane receptor (CAR) signaling pathway - cell viability counter screen (AID 1224836). Further: nearly all actives have a fitted effect of over 45% in size. The procedure, abridged:
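23 h treatment, 37 C, 5% CO2. Cell line: HepG2 stably expressing hCAR with a CYP2B6-2.2kb construct. Co-treatment: PK11195, 0.75 uM final. Read-out: CellTiter-Fluor fluorescence intensity.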

The nature of test [4]: qHTS assay to identify small molecule antagonists of the constitutive androstane receptor (CAR) signaling pathway - cell viability counter screen (AID 1224837). Further: nearly all actives have a fitted effect of over 45% in size. The procedure, abridged:
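Fluorescence from CellTiter-Fluor served as the viability signal. Human hepatoma HepG2 cells stably bearing hCAR and CYP2B6-2.2kb received compound plus CITCO (50 nM final) for 23 hr.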

The target in test [5] is Nuclear receptor subfamily 1 group I member 3 (Homo sapiens) (UniProt Q14994). In words: qHTS assay to identify small molecule antagonists of the constitutive androstane receptor (CAR) signaling pathway (AID 1224838).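 Further: HepG2 cells stably expressing hCAR with CYP2B6 luciferase reporter stimulated by CITCO; nearly all actives have a fitted effect of over 40% in size.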 The essentials:
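Quantitative HTS in double-stable HepG2-CYP2B6-hCAR cells. After 4 h plating, cells get compound (15 concentrations) and CITCO at 50 nM final, incubate 24 h at 37 C, then ONE-Glo luminescence is read.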

The target is the same in test [6]. Put plainly: qHTS assay to identify small molecule agonists of the constitutive androstane receptor (CAR) signaling pathway (AID 1224839).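 Further: HepG2 cells stably carrying human CAR and a CYP2B6 luciferase reporter; nearly all actives have a fitted effect of over 15% in size.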 The essentials: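 Compounds tested at 15 concentrations on HepG2 cells stably harbouring hCAR and CYP2B6-2.2kb reporter constructs, co-treated with PK11195 (0.75 uM final), 24 h at 37 C; luminescent reporter signal quantified.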

A short description of test [7]: qHTS assay to identify small molecule antagonists of the estrogen related receptor signaling pathway with the pleiotropic PPARgamma coactivator (PGC) from Tox21 10K library - cell viability counter screen (AID 1224840; active means well fitted cell-killing curve with a large enough effect in the repeat runs, not every such curve was filed as active; further: nearly all actives have a fitted effect of over 40% in size). The procedure, abridged:
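Compounds in DMSO, alongside positive and negative controls, were pinned onto PGC/ERR cells (2,000 per well). Exposure lasted 17.5 hours at 37 C, followed by a 30-minute CellTiter-Fluor incubation and fluorescence reading.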

A short description of test [8]: qHTS assay to identify small molecule antagonists of the estrogen related receptor signaling pathway with the pleiotropic PPARgamma coactivator (PGC) from Tox21 10K library (AID 1224841; call rule not given here; further: actives are mostly falling curves and most rising ones were filed inactive; nearly all actives have a fitted effect of over 50% in size). The procedure, abridged:
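Compound exposure ran 18 hours at 37 C in PGC/ERR cells (2,000/well) that had first rested 6 hours in a 37 C/5% CO2 incubator. Luciferase activity was then detected with One-Glo after a 30-minute room-temperature step.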

A short description of test [9]: qHTS assay to identify small molecule agonists of the estrogen related receptor signaling pathway with the pleiotropic PPARgamma coactivator (PGC) from Tox21 10K library (AID 1224842). Further: nearly all actives have a fitted effect of over 15% in size. The procedure, abridged: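 PGC/ERR reporter cell line, 2,000 cells per well, incubated 6 h at 37 C before 23 nL compound in DMSO was added. After 18 h at 37 C, One-Glo luminescence read following 30 min at room temperature.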

The nature of test [10]: qHTS assay to identify small molecule agonists of the hypoxia (HIF-1) signaling pathway - cell viability counter screen (AID 1224844; calls by dose curve; further: nearly all actives have a fitted effect of over 50% in size). The procedure, abridged: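 Luminescent ATP content (CellTiter-Glo, 30 min, room temperature) served as the viability measure in HRE-bla ME-180 cells exposed to compounds for 17 hrs in low-serum medium (0.5% dialyzed FBS).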
The nature of test [11]: qHTS assay to identify small molecule agonists of H2AX (AID 1224845; active means well fitted activation curve with a large enough effect in the signal ratio in the repeat runs, not every such curve was filed as active; the % refers to the signal ratio). The essentials: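 Wild-type CHO-K1 cells, plated overnight, exposed 3hr at 37C to 15 concentrations (0.76% DMSO final). Lysed, then HTRF anti-pH2AX (S139) cryptate and anti-H2AX-d2 antibodies, 24 hr room temperature; 665/620 nm emission read.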
Test [12] is described as follows: qHTS assay to identify small molecule agonists of the hypoxia (HIF-1) signaling pathway (AID 1224846; active means well fitted activation curve with a large enough effect in the signal ratio in the repeat runs, not every such curve was filed as active; the % refers to the signal ratio). The procedure, abridged:
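Measured by blue/green FRET after loading CCF4-AM: beta-lactamase expressed from a hypoxia response element in ME-180 cells. Test agents were delivered in DMSO and left 17 hrs; cells had been plated 5 hrs earlier in low-serum (0.5% dialyzed FBS) medium.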

The nature of test [13]: qHTS assay to identify small molecule agonists of H2AX - cell viability counter screen (AID 1224847; calls by dose curve; further: top concentration of the series differs between compounds; nearly all actives have a fitted effect of over 30% in size). The essentials: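 Compounds tested at 15 concentrations were incubated 3 hr at 37C with wild-type CHO-K1 cells; cellular ATP-based luminescence (CellTiter-Glo) indicated viability.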
Test [14] can be described thus: qHTS assay to identify small molecule antagonists of the estrogen related receptor (ERR) signaling pathway from Tox21 library (AID 1224848). Further: nearly all actives have a fitted effect of over 50% in size. Further: potency means the concentration at half of the fitted maximal effect. The procedure, abridged: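 Luminescent reporter read-out (ONE-Glo) from NTP's ERR cell line after 18 h treatment at 37 C with DMSO-dissolved Tox21 compounds; cells pre-plated 6 h beforehand at 2,000 per well.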
A short description of test [15]: qHTS assay to identify small molecule agonists of the estrogen related receptor (ERR) signaling pathway from Tox21 library (AID 1224849; calls by dose curve; further: nearly all actives have a fitted effect of over 15% in size). The settings on record: ERR reporter cell line, ONE-Glo luciferase, 18 h; at 92.4 µM (top of the series) unless noted. The essentials: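 We plated ERR reporter cells, waited 6 h, added compounds in DMSO by pin tool and incubated them 18 h at 37 C. ONE-Glo was then added and luminescence read after 30 min.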

Test [16] can be described thus: qHTS RealTime-Glo MT Cell Viability Assay in HepG2 cells - 24 hour (AID 1224867). Further: nearly all actives have a fitted effect of over 50% in size. The essentials: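 Luminescence read-out: viable HepG2 cells reduce a prosubstrate to a NanoLuc substrate, giving a signal proportional to live cell number. Reads taken at 0, 8, 16, 24, 32 and 40 h of compound exposure at 37 C.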
The nature of test [17]: qHTS RealTime-Glo MT Cell Viability Assay in HEK293 cells - 32 hour (AID 1224868). Further: nearly all actives have a fitted effect of over 50% in size. Further: potency means the concentration at half of the fitted maximal effect. The essentials: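 Nonlytic real-time viability readout: viable cells convert prosubstrate to NanoLuc substrate, giving luminescence proportional to live cell number. HEK293, 600 cells/well, compound added after 5 h, continuous culture at 37 C.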
Test [18] in a line: A CellTox Green Cytotoxicity Assay to monitor cytotoxicity in HEK293 cells - 0 hour (AID 1224869). Further: nearly all actives have a fitted effect of over 50% in size. Further: potency means the concentration at half of the fitted maximal effect. The procedure, abridged: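 Each value comes from one timepoint of a single continuous run in which HEK293 cells with CellTox Green were exposed to compound for up to 40 h at 37 C, dye fluorescence rising with cell death.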
Test [19] is described as follows: qHTS RealTime-Glo MT Cell Viability Assay in HepG2 cells - 40 hour (AID 1224870). Further: nearly all actives have a fitted effect of over 50% in size. The procedure, abridged:
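HepG2 cells (600/well) mixed with RealTime-Glo MT reagent, settled 5 h at 37 C/5% CO2 before compound addition. Nonlytic NanoLuc luminescence from viable-cell prosubstrate reduction read repeatedly during 40 h treatment at 37 C.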

The target of test [20] is Thyrotropin receptor (Homo sapiens) (UniProt P16473). Put plainly: qHTS assay to identify small molecule agonists of the thyroid stimulating hormone receptor (TSHR) signaling pathway (AID 1224843; calls by dose curve; further: nearly all actives have a fitted effect of over 45% in size). The procedure, abridged: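 Steps: seed 800 TSHR-HEK293 cells per well; add test compound and hold 30 min at ambient temperature; dispense cAMP-d2 then anti-cAMP cryptate; incubate 1 h at ambient; measure fluorescence intensity.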
On the % scale 0 is the no-effect control and ±100 the full control effect.

Sequence of Luciferin 4-monooxygenase (Photinus pyralis) (P08659 whole entry, looked up): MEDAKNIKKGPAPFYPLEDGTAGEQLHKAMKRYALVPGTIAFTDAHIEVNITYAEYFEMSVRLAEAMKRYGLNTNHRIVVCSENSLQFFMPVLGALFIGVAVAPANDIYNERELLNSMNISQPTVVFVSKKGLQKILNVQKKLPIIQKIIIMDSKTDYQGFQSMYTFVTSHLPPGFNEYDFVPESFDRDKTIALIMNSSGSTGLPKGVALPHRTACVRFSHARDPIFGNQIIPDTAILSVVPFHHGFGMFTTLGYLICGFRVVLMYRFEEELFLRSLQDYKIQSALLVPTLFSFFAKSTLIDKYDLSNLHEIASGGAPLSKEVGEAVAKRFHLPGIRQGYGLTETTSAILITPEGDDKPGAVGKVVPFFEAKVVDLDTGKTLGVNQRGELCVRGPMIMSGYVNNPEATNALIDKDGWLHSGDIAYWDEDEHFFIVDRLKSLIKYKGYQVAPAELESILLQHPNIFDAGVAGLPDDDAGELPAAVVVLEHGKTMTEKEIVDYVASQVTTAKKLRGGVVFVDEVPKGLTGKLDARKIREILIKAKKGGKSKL
Sequence of Thyrotropin receptor (Homo sapiens) (P16473 whole entry, looked up): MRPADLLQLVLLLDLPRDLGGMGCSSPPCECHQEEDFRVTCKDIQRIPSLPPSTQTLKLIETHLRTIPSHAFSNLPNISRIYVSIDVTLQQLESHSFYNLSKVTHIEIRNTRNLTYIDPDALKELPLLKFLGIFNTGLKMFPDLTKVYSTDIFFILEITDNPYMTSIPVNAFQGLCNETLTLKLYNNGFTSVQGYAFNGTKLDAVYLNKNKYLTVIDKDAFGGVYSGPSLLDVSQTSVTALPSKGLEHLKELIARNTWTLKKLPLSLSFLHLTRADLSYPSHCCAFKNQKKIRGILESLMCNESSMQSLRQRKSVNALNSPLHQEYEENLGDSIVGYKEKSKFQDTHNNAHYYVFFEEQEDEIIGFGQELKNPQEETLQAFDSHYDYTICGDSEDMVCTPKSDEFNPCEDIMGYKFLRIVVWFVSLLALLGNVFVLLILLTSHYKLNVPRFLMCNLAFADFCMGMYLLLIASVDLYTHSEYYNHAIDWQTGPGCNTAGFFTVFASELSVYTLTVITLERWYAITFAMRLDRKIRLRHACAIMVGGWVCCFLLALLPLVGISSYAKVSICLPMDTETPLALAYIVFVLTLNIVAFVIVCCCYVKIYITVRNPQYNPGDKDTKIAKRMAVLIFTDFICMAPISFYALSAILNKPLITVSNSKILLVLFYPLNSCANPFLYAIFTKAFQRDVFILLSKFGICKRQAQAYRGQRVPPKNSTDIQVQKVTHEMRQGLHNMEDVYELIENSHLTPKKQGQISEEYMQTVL
Sequence of Nuclear receptor subfamily 1 group I member 3 (Homo sapiens) (Q14994 whole entry, looked up): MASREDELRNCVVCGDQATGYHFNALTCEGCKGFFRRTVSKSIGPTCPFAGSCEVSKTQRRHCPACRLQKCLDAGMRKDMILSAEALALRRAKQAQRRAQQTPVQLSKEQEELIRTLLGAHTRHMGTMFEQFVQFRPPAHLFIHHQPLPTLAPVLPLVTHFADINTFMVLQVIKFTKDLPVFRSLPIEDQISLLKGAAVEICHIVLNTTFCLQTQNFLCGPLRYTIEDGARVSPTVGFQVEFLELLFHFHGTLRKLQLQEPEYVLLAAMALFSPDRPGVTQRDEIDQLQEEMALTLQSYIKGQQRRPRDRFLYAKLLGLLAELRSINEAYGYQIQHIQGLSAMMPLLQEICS

Turning to `OC1CCCCC1c1ccccc1` (centres undefined), the Potency result in test [1], in test [2], in test [3], in test [4], in test [5] and in test [6] was “inactive” throughout. Also, the Potency entry in [7], in test [8], in [10], in test [13], in test [14] and in test [16] was “inactive” each time. Also, the Potency result in test [17] and in test [18] was “inactive” each time. Also, the compound was classed as inactive in test [9], in test [11] and in [12]. Besides, the activity change, positive = activation in test [15] is 0.961% (inactive).

As to `CO[Si](CCCOCC1CO1)(OC)OC` (centres undefined), the Potency entry in test [1], in test [2], in [3], in test [4], in [5] and in [6] was “inactive” each time. Moreover, the Potency result in test [7], in [10], in test [13], in test [16], in test [17] and in test [18] was “inactive” in each case. In addition, in test [19], the Potency result is “inactive”. For the same compound, the compound was called inactive in test [11] and in test [12].

For `CCCc1cc(C(N)=S)ccn1`, the Potency entry in test [1], in test [2], in [3], in test [4], in test [5] and in [7] was “inactive” in each case. The Potency result in test [8], in test [20], in test [10], in [13], in test [14] and in [16] was “inactive” each time. Besides, the Potency result in test [17], in test [18] and in test [19] was “inactive” each time. The outcome in test [9], in [11] and in test [12] was inactive. In addition, in [15], the activity change, positive = activation was -6.09% [at 42.5 µM] (inactive).

Take `O=C(CCCN1CCC(O)(c2cccc(C(F)(F)F)c2)CC1)c1ccc(F)cc1`: the Potency entry in [1], in [2], in test [3], in [4], in test [5] and in [6] was “inactive” throughout. The Potency result in test [7], in test [20], in test [10], in test [13], in test [14] and in [16] was “inactive” in each case. Further, the Potency result in [18] and in test [19] was “inactive” in each case. Besides, the result in [9] and in test [11] was inactive. The activity change, positive = activation in test [15] is -10.2% [at 42.5 µM] (inactive). Further, the Potency in test [17] was 19 µM (active).

Consider `C[C@H](NC(CCc1ccccc1)C(=O)O)C(=O)N1CCC[C@H]1C(=O)O` (some centres undefined), for which the Potency entry in test [1], in test [2], in [3], in test [4], in test [5] and in [6] was “inactive” each time. Moreover, the Potency result in test [8], in test [10], in [13], in test [16], in test [17] and in test [18] was “inactive” each time. Besides, the outcome in test [9], in test [11] and in test [12] was inactive. Further, the Potency in test [14] is 5.96 µM (active). The activity change, positive = activation in test [15] was -0.914% [at 42.5 µM] (inactive).

For `O=c1n(CCO)c(=O)n(CCO)c(=O)n1CCO`, the Potency result in test [1], in test [2], in [3], in test [4], in [5] and in [6] was “inactive” throughout. Moreover, the Potency entry in [10], in test [13], in test [16], in test [17] and in test [19] was “inactive” in each case. The compound was classed as inactive in test [11] and in test [12]. In addition, the Potency entry in test [18] is “inactive and 43.6 µM (active)”.

Consider `O=C(O)CCCl`, for which the Potency entry in test [1], in test [2], in test [3], in [4], in test [5] and in test [6] was “inactive” in each case. Besides, the Potency entry in [8], in test [20], in [10], in [13], in [14] and in [16] was “inactive” each time. Besides, the Potency entry in test [17] and in test [18] was “inactive” each time. For the same compound, the call in test [9], in test [11] and in test [12] was inactive. For the same compound, the activity change, positive = activation in test [15] was -15.3% (inactive).
